This is a sample that favours compounds with a hit; in the whole collection about 3.9% have one here.
HIF-2a block: HIF-2a inhibition. 786-0 RCC cells HIF-2a reporter, luciferase luminescence, overnight. inhibition, % at 18.8 µM. hit rate 0.72% among 360,000;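 active means inhibition of the luminescence signal of 40% or more relative to plate controls, in a single-dose primary screen at 18.75 µM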
TROY NFkB inh: inhibitors of TROY-dependent NF-kB signaling; AID 1347056; hit rate 0.98% among 360,000; inhibition, % at 10 µM; Q293 LMP1-TROYcd NF-kB luciferase reporter, 4 h;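 active means compounds whose plate-normalised and pattern-corrected inhibition of the luciferase reporter signal at the single screening dose is 50% or more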
TRAIL sens C8: caspase-8 TRAIL sensitization; NB7+C8 cells + TRAIL, ATPlite viability luminescence; inhibition (viability loss, TRAIL sensitization), % at 10 µM; hit rate 1% among 360,000; AID 624354;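 active means compounds causing at least 50% loss of cell viability in the single-dose screen, relative to plate controls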
TWEAK-Fn14 inh: inhibitors of TWEAK-Fn14 interaction signaling; TWEAK-stimulated Fn14 reporter cells, luciferase luminescence, 8 h; inhibition, % at 10 µM; hit rate 2% among 360,000; in the data active means inhibition above about 50%
HSP90 inh: blocks HSP90-mediated luciferase refolding in reticulocyte lysate | Rabbit reticulocyte lysate, luciferase refolding luminescence, 3 h | inhibition, % at 5.6 µM | hit rate 0.91% among 290,000 | AID 1789;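 active means inhibition above the screen-wide mean plus 3 SD, computed separately per campaign, cut at about 16% in these data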;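 further: inhibitors lower the luminescence because luciferase stays unfolded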
aSyn UTR inh: 5' untranslated region of α-synuclein, MLPCN primary screen; alpha-synuclein 5'UTR reporter, inhibitor activity; inhibition, % (tested at 7.5 µM); hit rate 0.82% among 300,000; in the data active means inhibition above about 60%; inconclusive means no clear call, values can overlap the other calls;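 further: H4 neuroglioblastoma cells stably carrying SNCA 5'UTR luciferase fusion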
Large screens that a line does not name were inactive.

CC1=C(C)/C(=N\OS(=O)(=O)c2ccc(C)cc2)C=CC1=O	HIF-2a block 88, TWEAK-Fn14 inh 93 (no result: aSyn UTR inh)
COc1ccccc1N=C1NC(=O)/C(=C/c2ccc(N(C)C)cc2)S1	TRAIL sens C8 49
O=C(N/N=C\c1c(O)ccc2ccccc12)c1ccc(Cn2cccn2)o1	aSyn UTR inh 91.7
O=C(Nc1ccccc1)c1cc(C2CCCCN2S(=O)(=O)Cc2cccc(C(F)(F)F)c2)on1 (configuration not stated)	none (no result: HSP90 inh, aSyn UTR inh)
COc1coc(C(O)CN)cc1=O (configuration not stated)	none
Cc1nc(Nc2ccccc2)sc1-c1ccccc1	TRAIL sens C8 66
CC1(C)Cc2ccccc2C(C(=O)c2ccccc2)=N1	none
CCN1/C(=C/c2ccc3cc(C)ccc3[n+]2CC)Sc2ccc3sccc3c21	TRAIL sens C8 94.3, aSyn UTR inh 130.8 (no result: HSP90 inh)
c1csc(-c2nc3c4ccccc4c4ccccc4c3[nH]2)c1	TWEAK-Fn14 inh 69.3
CC(Sc1nnc(C(C)Oc2ccccc2F)o1)C(=O)NCc1ccc2c(c1)OCO2 (configuration not stated)	none (no result: HSP90 inh, aSyn UTR inh)
Cc1ccc(S(=O)(=O)Nc2ccc(O)c(Sc3ncn[nH]3)c2)cc1	none
CC(=O)N1CCN(c2nnc(-c3ccc(C)cc3)c3ccccc23)CC1	TROY NFkB inh 52
CCOc1ccc(-c2nnc(N3CCCCC3)c3ccccc23)cc1	TROY NFkB inh 59
Cc1ccc2c(c1)COc1c3ccc(C(=O)NCC4CC4)cc3nn1-2	none (no result: HSP90 inh)
COC(=O)C1CCN(c2cc(=O)n(C3CCCCC3)c(=O)[nH]2)CC1	TWEAK-Fn14 inh 94.8 (no result: TROY NFkB inh)
COC(=O)[C@@]12C[C@@H](CC(=O)N3CCCC3)C(=O)N(CCc3ccc(OC)c(OC)c3)C1=CCC(C)(C)C2	none (no result: TROY NFkB inh, TWEAK-Fn14 inh, HSP90 inh, aSyn UTR inh)
CCN(CC(=O)c1c(N)n(C)c(=O)n(C)c1=O)c1cccc2ccccc12	TROY NFkB inh 57, TWEAK-Fn14 inh 99
Cc1ccc(S(=O)(=O)N=N/C=C2\C=CC=CN2O)cc1	none (no result: HSP90 inh, aSyn UTR inh)
CCCn1c(=S)[nH]c2cc(C(=O)N3CCCC(C(=O)OCC)C3)ccc2c1=O (configuration not stated)	TWEAK-Fn14 inh 54.8
COc1ccc(CCNC(=O)C(=O)NCC2CCCN2S(=O)(=O)c2ccccc2)cc1 (configuration not stated)	TROY NFkB inh 51 (no result: HSP90 inh)
CCc1nnc(NC(=O)c2nc(S(=O)(=O)Cc3ccccc3)ncc2Cl)s1	HIF-2a block 54, TRAIL sens C8 94, TWEAK-Fn14 inh 97
Cn1c(CSCc2ccc(Cl)cc2)nnc1SCC(=O)Nc1nccs1	none
NC(=S)NN=Cc1cc(-c2cccc(N)c2)ccn1	none (no result: HSP90 inh, aSyn UTR inh)
O=C(O)CCC(=O)Nc1cccc(-c2csc(-c3ccccc3)n2)c1	HIF-2a block 82.6, TWEAK-Fn14 inh 57.3
O=C(CN1C(=O)S/C(=C\C=C\c2ccccc2)C1=O)Nc1ccccc1C(=O)O	none
COc1ccc(OC)c(C(=O)NC2CC(C)(C)Cc3c2cnn3-c2ccccc2)c1 (configuration not stated)	aSyn UTR inh 67
O=C(N/N=C/c1cc(Br)c(Br)s1)c1ccncc1	aSyn UTR inh 84
CSc1ccccc1NC(=O)C1(C)CCN1C(=O)Cc1ccc(-c2ccccc2)cc1 (configuration not stated)	none (no result: HSP90 inh, aSyn UTR inh)
Clc1ccccc1Cc1noc(CN2CCN(Cc3ccccn3)CC2)n1	none
Cc1ccc(Cl)c(OCC(=O)Nc2ccc3c(c2)OCCO3)c1	none
CC(C)[C@H](NC(=O)c1ccccc1Cl)C(=O)OCC(=O)NCc1ccc2c(c1)OCO2	none (no result: HSP90 inh, aSyn UTR inh)
O=C(Nc1ccc(N2CCOCC2)c(S(=O)(=O)Nc2ccccc2Cl)c1)c1ccc(F)cc1	none (no result: HSP90 inh, aSyn UTR inh)
O=C(C[C@H]1C/C=C\C[C@H](NC(=O)OCC2c3ccccc3-c3ccccc32)C(=O)OC[C@H](Cc2ccccc2)NC1=O)N[C@H](CO)Cc1ccccc1	TRAIL sens C8 64 (no result: HSP90 inh, aSyn UTR inh)
COCCOCCn1c(/C=C/c2ccccc2)nc2ccccc21	TRAIL sens C8 52.5
C=COCCCNc1ncnc2sc(-c3ccccc3)cc12	TWEAK-Fn14 inh 87
O=C(CCS(=O)(=O)c1ccccc1)Nc1ccc(-c2nc3ccccc3s2)cc1	TRAIL sens C8 64.8
CCC(=O)Nc1cccc(-c2cnc3ccccc3n2)c1	none
O=C1Cc2cc(S(=O)(=O)NCc3ccc(F)cc3)ccc2N1	none (no result: HSP90 inh, aSyn UTR inh)
Cc1cc(N2CCN(C(C(=O)NC3CCCC3)C(C)(C)C)CC2)c2ccccc2n1 (configuration not stated)	none (no result: TROY NFkB inh, TWEAK-Fn14 inh, HSP90 inh, aSyn UTR inh)
O=C1/C(=C/c2ccc(S(=O)(=O)O)cc2S(=O)(=O)O)CCc2ccccc21	none (no result: HSP90 inh, aSyn UTR inh)
COCC(=O)N(Cc1cc2ccccc2[nH]c1=O)c1ccc(OC)cc1	none
Cc1ccc(C2Nc3ccccc3NC3=C2C(=O)OC(C)C3)cc1 (configuration not stated)	TROY NFkB inh 64
COCCCN(Cc1ccco1)C(=O)Cn1ncc2c([nH]c3ccccc32)c1=O	none
Cc1cc(OCC(=O)Nc2ccncc2)ccc1Br	TWEAK-Fn14 inh 88 (no result: TROY NFkB inh)
C(=N\Nc1nncc2ccccc12)/c1ccccc1	TRAIL sens C8 50
CC1(C(=O)NS(=O)(=O)c2cccc(C#N)c2)CCN1C(=O)Cc1cc(F)ccc1F (configuration not stated)	none (no result: HSP90 inh, aSyn UTR inh)
Cc1ccc(S(=O)(=O)N2c3ccccc3OCC2c2ccccc2)cc1 (configuration not stated)	TWEAK-Fn14 inh 63.3
O=C(C=Cc1ccccc1O)c1ccccc1O	TWEAK-Fn14 inh 62 (no result: HSP90 inh, aSyn UTR inh)
COc1ccc(CCN2C(=O)CSC2=S)cc1OC	HIF-2a block 61
Cc1cc(C)c2c(N)c(C(=O)c3ccc(Cl)cc3Cl)sc2n1	TWEAK-Fn14 inh 52
CCOC(=O)C1CCN(C(=O)CSCc2nc(-c3ccc(OCC)cc3)oc2C)CC1	none
c1ccc(COc2ncnc3c2ncn3CCCNC2CCN(Cc3ccccc3)CC2)cc1	none (no result: HSP90 inh, aSyn UTR inh)
CCOc1ccccc1/C=N/NC(=O)c1c(C)nc2ccc(Br)cn12	none
COC(=O)CSc1nc(N)c2c3c(sc2n1)C(c1ccccc1)SC(c1ccccc1)C3 (configuration not stated)	HIF-2a block 88.0
COc1cccc(/C=N/NC(=O)c2nc(-c3ccccc3)cc(-c3ccccc3)n2)c1O	TWEAK-Fn14 inh 51
COc1cccc(/C=N/n2c(C3CCCCC3)n[nH]c2=S)c1OC	none
COc1cccc(COC(=O)c2cc(S(=O)(=O)N3CCOCC3)ccc2Cl)c1OC	TWEAK-Fn14 inh 85 (no result: HSP90 inh, aSyn UTR inh)
CC(C)(C)C1CCc2sc(C(=O)NNC(=O)CCl)cc2C1 (configuration not stated)	TRAIL sens C8 88
Cc1cccc(-n2c(-c3csc(C)c3C)n[nH]c2=S)c1	TWEAK-Fn14 inh 92.1
CC(=O)Nc1ccc(/C=C/c2nc3ccccc3o2)cc1	none
CC(C)C[C@@H]1CC2=C(C(=O)OC(C)(C)O2)[C@H](CCc2ccccc2)O1	none (no result: HSP90 inh, aSyn UTR inh)
Cc1onc(-c2ccccc2Cl)c1C(=O)N1CCC(C(N)=O)CC1	none
CC1(C(=O)NS(=O)(=O)c2ccc(Br)cc2)CCN1C(=O)Cc1cccs1 (configuration not stated)	none (no result: HSP90 inh, aSyn UTR inh)
O=C(CSc1ncnc2scc(-c3ccc(Cl)cc3)c12)NCc1ccc2c(c1)OCO2	TWEAK-Fn14 inh 86
